Test results from PubChem BioAssay (NCI).
About 83,000 compounds went through this panel and 20% of them were active in at least one assay; those are over-represented in the sample as a whole.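 Cells were grown in 96-well plates and exposed to the test compound at a single concentration for 48 hours; results are reported as percent growth, with values below 10 considered active.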 Active and inactive are the calls of the source.

Assays:
Assay in all cases: NCI-60 one-dose screen, 48 h (100 = growth as untreated, 0 = no growth, -100 = all killed)
SK-MEL-2 melanoma = details: 10 µM
EKVX NSCLC = tested on: EKVX NSCLC
SN12C renal = tested on: SN12C renal
UO-31 renal = tested on: UO-31 renal
TK-10 renal = tested on: TK-10 renal
ACHN renal = tested on: ACHN renal
CAKI-1 renal = tested on: CAKI-1 renal
CCRF-CEM leukemia = tested on: CCRF-CEM leukemia
MOLT-4 leukemia = tested on: MOLT-4 leukemia
SR leukemia = tested on: SR leukemia
RPMI-8226 leukemia = tested on: RPMI-8226 leukemia
OVCAR-4 ovarian = tested on: OVCAR-4 ovarian
SK-OV-3 ovarian = tested on: SK-OV-3 ovarian
IGROV1 ovarian = tested on: IGROV1 ovarian
OVCAR-3 ovarian = tested on: OVCAR-3 ovarian
HS 578T breast = tested on: HS 578T breast
NCI/ADR-RES ovarian = details: 10 µM
OVCAR-5 ovarian = details: 10 µM
A498 renal = details: 10 µM
OVCAR-8 ovarian = details: 10 µM

Measured: growth

NC(=O)SCC(=O)NNc1ccccc1
inactive: SK-MEL-2 melanoma 87.5% | EKVX NSCLC; 10 µM 99.4% | SN12C renal; 10 µM 94.9% | UO-31 renal; 10 µM 78.9% | TK-10 renal; 10 µM 95.5% | ACHN renal; 10 µM 81.1% | CAKI-1 renal; 10 µM 92.8% | CCRF-CEM leukemia; 10 µM 90.4% | MOLT-4 leukemia; 10 µM 111% | SR leukemia; 10 µM unless noted 111% | RPMI-8226 leukemia; 10 µM 105% | OVCAR-4 ovarian; 10 µM 104% | SK-OV-3 ovarian; 10 µM 100% | IGROV1 ovarian; 10 µM 103% | OVCAR-3 ovarian; 10 µM 107% | HS 578T breast; 10 µM 100% | NCI/ADR-RES ovarian 95.5%

CCCCCCCCCCCCCCCCCCOCC(COP(=O)([O-])OCC[N+](C)(C)C)OC (configuration not stated)
inactive: EKVX NSCLC; 10 µM 119% | SN12C renal; 10 µM 89.7% | UO-31 renal; 10 µM 94.9% | TK-10 renal; 10 µM 64% | ACHN renal; 10 µM 93.7% | CAKI-1 renal; 10 µM 69% | CCRF-CEM leukemia; 10 µM 63.9% | MOLT-4 leukemia; 10 µM 89.4% | SR leukemia; 10 µM unless noted 48.1% | RPMI-8226 leukemia; 10 µM 33.1% | OVCAR-4 ovarian; 10 µM 109% | SK-OV-3 ovarian; 10 µM 81.8% | IGROV1 ovarian; 10 µM 11.8% | OVCAR-3 ovarian; 10 µM 95.9% | NCI/ADR-RES ovarian 107%
active: OVCAR-5 ovarian -61.3%

OCC(O)C(O)C(O)C(/C=N/Nc1ccccc1)=N/Nc1ccccc1 (configuration not stated)
inactive: SK-MEL-2 melanoma 121% | SN12C renal; 10 µM 95.9% | UO-31 renal; 10 µM 61.1% | TK-10 renal; 10 µM 91.8% | ACHN renal; 10 µM 67.5% | CAKI-1 renal; 10 µM 78% | A498 renal 43.9% | CCRF-CEM leukemia; 10 µM 75.4% | MOLT-4 leukemia; 10 µM 101% | SR leukemia; 10 µM unless noted 58.8% | RPMI-8226 leukemia; 10 µM 92.2% | OVCAR-4 ovarian; 10 µM 93.1% | SK-OV-3 ovarian; 10 µM 99.5% | IGROV1 ovarian; 10 µM 83.4% | OVCAR-3 ovarian; 10 µM 90.4% | HS 578T breast; 10 µM 79.7%

COC(=O)C1C(O)C(C)C(O)C(C)C=C(C)C2=C3C(=C(C)C(=O)c4c(O)c(c(C)c(OC(C)=O)c43)NC(=O)C(C)=C/C=C\C(C)C(O)C(C)C1O)OCO2 (configuration not stated)
inactive: EKVX NSCLC; 10 µM 119% | SN12C renal; 10 µM 99.8% | UO-31 renal; 10 µM 89.3% | TK-10 renal; 10 µM 118% | ACHN renal; 10 µM 104% | CAKI-1 renal; 10 µM 133% | A498 renal 123% | CCRF-CEM leukemia; 10 µM 103% | MOLT-4 leukemia; 10 µM 153% | SR leukemia; 10 µM unless noted 138% | RPMI-8226 leukemia; 10 µM 118% | OVCAR-8 ovarian 114% | OVCAR-4 ovarian; 10 µM 108% | SK-OV-3 ovarian; 10 µM 116% | IGROV1 ovarian; 10 µM 163% | OVCAR-3 ovarian; 10 µM 113% | HS 578T breast; 10 µM 116%

COc1cccc2c1C(=O)c1c(O)c3c(c(O)c1C2=O)C[C@@](O)(C(=O)CO)C[C@@H]3OC1CC(N)C(O)C(C)O1 (some centres not stated)
active: SN12C renal; 1 µM -4.11% | SN12C renal; 2.5 µM 2.46% | UO-31 renal; 10 µM 4.05% | ACHN renal; 10 µM -13.8% | CAKI-1 renal; 10 µM -28.9% | CCRF-CEM leukemia; 10 µM -11.8% | MOLT-4 leukemia; 1 µM 5.51% | MOLT-4 leukemia; 2.5 µM -21.6% | MOLT-4 leukemia; 10 µM -12% | SR leukemia; 2.5 µM -29.1% | SR leukemia; 10 µM -0.536% | RPMI-8226 leukemia; 1 µM -15.7% | RPMI-8226 leukemia; 10 µM -17.4% | IGROV1 ovarian; 10 µM -7.77% | HS 578T breast; 10 µM -68.2%
inactive: EKVX NSCLC; 0.0025 µM 102% | EKVX NSCLC; 1 µM 65.8% | EKVX NSCLC; 2.5 µM 88.8% | EKVX NSCLC; 10 µM 24.6% | SN12C renal; 0.0025 µM 104% | SN12C renal; 10 µM 12% | UO-31 renal; 0.0025 µM 87.1% | UO-31 renal; 1 µM 61.3% | UO-31 renal; 2.5 µM 67.3% | TK-10 renal; 1 µM 63.3% | TK-10 renal; 2.5 µM 57.7% | TK-10 renal; 10 µM 25.4% | ACHN renal; 0.0025 µM 102% | ACHN renal; 1 µM 19.6% | ACHN renal; 2.5 µM 35.6% | CAKI-1 renal; 1 µM 45% | CAKI-1 renal; 2.5 µM 17.6% | CCRF-CEM leukemia; 0.0025 µM 104% | CCRF-CEM leukemia; 1 µM 26.8% | CCRF-CEM leukemia; 2.5 µM 53.3% | MOLT-4 leukemia; 0.0025 µM 94.5% | SR leukemia; 0.0025 µM 81.5% | RPMI-8226 leukemia; 0.0025 µM 101% | RPMI-8226 leukemia; 2.5 µM 62.7% | OVCAR-4 ovarian; 0.0025 µM 114% | OVCAR-4 ovarian; 1 µM 68% | OVCAR-4 ovarian; 2.5 µM 67.6% | OVCAR-4 ovarian; 10 µM 14.1% | SK-OV-3 ovarian; 0.0025 µM 95.6% | SK-OV-3 ovarian; 1 µM 28.4% | SK-OV-3 ovarian; 2.5 µM 43.4% | SK-OV-3 ovarian; 10 µM 13.8% | IGROV1 ovarian; 0.0025 µM 85.7% | IGROV1 ovarian; 1 µM 19.9% | IGROV1 ovarian; 2.5 µM 50% | OVCAR-3 ovarian; 0.0025 µM 105% | OVCAR-3 ovarian; 1 µM 81.8% | OVCAR-3 ovarian; 10 µM 10.2% | HS 578T breast; 0.0025 µM 97.9% | HS 578T breast; 1 µM 70.8% | HS 578T breast; 2.5 µM 50%
